Several values for one entry are separate records, joined by “and”; a condition that tells them apart may be missing. Identical values can stand only once. Results filed as inconclusive are left out. A call without a number means that no potency is given here. The source holds several records for some structures; these can differ, active in one and inactive in another. Activity calls are given as the source filed them. Calls follow the shape of the dose curve; as a rule, active = well fitted curve in the direction sought with a large enough effect; inconclusive = small, poorly fitted or top-dose-only effect, or another doubt; inactive = no such curve, though single readings can be large; an effect the other way counts as inactive or inconclusive.
What was measured:
MKL-1 = experiment: qHTS assay to identify novel small-molecules to repurpose for Merkel cell carcinoma treatment (AID 1296009); details: MCC and control cell lines, CellTiter-Glo viability, 72 h; series mostly up to 46 µM; also: nearly all actives have a fitted effect of over 60% in size
Procedure, shortened: (§1)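 CellTiter-Glo luminescence after 72 hr compound exposure at 37 degree celsius gave cell viability. Libraries NPC and MIPE were run as 8- and 11-point dose responses; RLUs normalized to DMSO (negative) and no-cell (cytotoxicity) controls.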

MKL-2 = experiment: as above; details: MCC and control cell lines, CellTiter-Glo viability, 72 h; series mostly up to 46 µM
Procedure, shortened: as §1

NIH3T3 = experiment: as above; details: MCC and control cell lines, CellTiter-Glo viability, 72 h; series mostly up to 44.8 µM
Procedure, shortened: as §1

UISO = experiment: as above; details: MCC and control cell lines, CellTiter-Glo viability, 72 h; series mostly up to 46 µM
Procedure, shortened: as §1

WaGa = experiment: as above; details: MCC and control cell lines, CellTiter-Glo viability, 72 h; series mostly up to 46 µM
Procedure, shortened: as §1

C33A = experiment: Primary qHTS to identify gynecologic anti-cancer compounds using libraries of approved drugs and bioactive compounds (AID 1345084); details: Gynecologic cancer cell panel viability, ATPlite luminescence, 48 h; series mostly up to 57.5 µM; also: nearly all actives have a fitted effect of over 55% in size
Procedure, shortened: (§2)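 Cell viability after 48 h drug treatment, ATPlite luminescence readout; five doses.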

CASKI = experiment: as above; details: Gynecologic cancer cell panel viability, ATPlite luminescence, 48 h; series mostly up to 57.5 µM
Procedure, shortened: as §2

Es-2 = experiment: as above; details: Gynecologic cancer cell panel viability, ATPlite luminescence, 48 h; series mostly up to 57.5 µM
Procedure, shortened: as §2

HeLa = experiment: as above; details: Gynecologic cancer cell panel viability, ATPlite luminescence, 48 h; series mostly up to 57.5 µM
Procedure, shortened: as §2

CAOV3 = experiment: as above; details: Gynecologic cancer cell panel viability, ATPlite luminescence, 48 h; series mostly up to 57.5 µM
Procedure, shortened: as §2
Potency is read from the fitted curve at half-maximal effect.

| Structure (SMILES) | Potency (MKL-1) | Potency (MKL-2) | outcome (NIH3T3) | Potency (UISO) | Potency (WaGa) | Potency (C33A) | Potency (CASKI) | Potency (Es-2) | Potency (HeLa) | Potency (CAOV3) |
| --- | --- | --- | --- | --- | --- | --- | --- | --- | --- | --- |
| COc1ccc(C2CNC(=O)C2)cc1OC1CCCC1 (stereo unspecified) | inactive | inactive | inactive | inactive | inactive | inactive | inactive | inactive | inactive | – |
| Cc1cc(C(C)(C)C)c(O)c(C)c1CC1=NCCN1 | inactive | inactive | inactive | inactive | inactive | inactive | inactive | inactive | inactive | inactive |
| NCCc1cnc[nH]1 | inactive | inactive | inactive | inactive | inactive | inactive | inactive | inactive | inactive | – |
| CC(C)Cc1ccc(C(C)C(=O)O)cc1 (stereo unspecified) | inactive | inactive | inactive [at 17.4 µM] | inactive | inactive | inactive | inactive | inactive | inactive | – |
| COc1cc2nc(N(C)CCCNC(=O)C3CCCO3)nc(N)c2cc1OC (stereo unspecified) | inactive | inactive | inactive | inactive | inactive | inactive | inactive | inactive | inactive | inactive |
| CC[N+](CC)(CC)CCOc1cccc(OCC[N+](CC)(CC)CC)c1OCC[N+](CC)(CC)CC | inactive | inactive | inactive | inactive | inactive | inactive | inactive | inactive | inactive | inactive |
| NCCS(=O)(=O)O | inactive | inactive | inactive | inactive | inactive | inactive | inactive | inactive | inactive | inactive |
| CN(C)CCOC(c1ccccc1)c1ccccc1 | inactive | inactive | inactive | inactive | inactive | inactive | inactive | inactive | inactive | – |
| O=C(c1ccc(F)cc1)C1CCN(CCn2c(=O)[nH]c3ccccc3c2=O)CC1 | inactive | inactive | inactive | inactive | inactive | inactive | inactive | inactive | inactive | inactive |
| Cc1ccccc1N1C(=O)c2cc(S(N)(=O)=O)c(Cl)cc2NC1C (stereo unspecified) | inactive | inactive | inactive | inactive | inactive | inactive | inactive | inactive | inactive | – |
| CC(=O)OCC(CCn1cnc2cnc(N)nc21)COC(C)=O | inactive | inactive | inactive | inactive | inactive | inactive | inactive | inactive | inactive | – |
| Nc1c2c(nc3ccccc13)CCCC2 | inactive | inactive | inactive | inactive | inactive | inactive | inactive | inactive | inactive | inactive |
| COc1ccccc1OCC(O)CN1CCN(CC(=O)Nc2c(C)cccc2C)CC1 (stereo unspecified) | inactive | inactive | inactive | inactive | inactive | inactive | inactive | inactive | inactive | inactive |
| O=C(c1ccc(OCCN2CCCCC2)cc1)c1c(-c2ccc(O)cc2)sc2cc(O)ccc12 | inactive | 15 µM (active) | – | inactive | inactive | inactive | inactive | inactive | inactive | inactive |
| COc1ccc2c(c1)c(CC(=O)O)c(C)n2C(=O)c1ccc(Cl)cc1 | inactive | inactive | – | inactive | inactive | inactive | inactive | inactive | inactive | inactive |
| CCc1cccc2c3c([nH]c12)C(CC)(CC(=O)O)OCC3 (stereo unspecified) | inactive | inactive | – | inactive | inactive | inactive | inactive | inactive | inactive | – |
| CC12CC3CC(C)(C1)CC(N)(C3)C2 | inactive | inactive | – | inactive | 3.72 µM (active) and inactive | inactive | inactive | inactive | inactive | – |
| CC(C)C(=O)Nc1ccc([N+](=O)[O-])c(C(F)(F)F)c1 | inactive | inactive | inactive | inactive | – | inactive | inactive | inactive | inactive | inactive |
| COc1ccc(CCN(C)CCCC(C#N)(c2ccc(OC)c(OC)c2)C(C)C)cc1OC (stereo unspecified) | inactive | inactive | – | inactive | inactive | inactive | inactive | inactive | inactive | – |
| C[C@H]1c2cccc(O)c2C(O)=C2C(=O)[C@]3(O)C(O)=C(C(N)=O)C(=O)[C@@H](N(C)C)[C@@H]3[C@@H](O)[C@@H]21 | inactive | inactive | inactive | – | inactive | inactive | – | inactive | inactive | – |
| CC[C@@]1(O)C(=O)OCc2c1cc1n(c2=O)Cc2cc3c(CN(C)C)c(O)ccc3nc2-1 | 21.1 nM (active) and 93.5 nM (active) | 4.2 nM (active) and 13.2 nM (active) | – | 237 nM (active) and 46.9 nM (active) | 3.8 nM (active) and 26.4 nM (active) | 2.51 µM (active) and 7.08 µM (active) | 1.26 µM (active) and 4.47 µM (active) | 2 µM (active) | inactive | 3.16 µM (active) |

From PubChem BioAssay (NCATS)
